The text below walks through data of PubChem BioAssay (NCATS).

A short description of assay [1]: AP1 Signaling Pathway (AID 357).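 Also: ME-180 reporter cells stimulated with EGF at its EC50 level; % is scaled to controls: 0 for no effect and ±100 for the full control effect.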 A digest of the protocol: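 Modulation of EGF-driven AP-1 transcription was assessed with a beta-lactamase reporter in ME-180 cells. Compound and EC50 EGF were co-incubated 5 hours at 37 °C before 2.5-hour CCF4 loading at room temperature and dual-emission reading.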
The target of assay [2] is Cytochrome P450 1A2 (Homo sapiens) (UniProt P05177). Briefly: p450-cyp1a2 (AID 410; calls by dose curve; also: potency is read from the fitted curve at half-maximal effect;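 as to activity change, negative = inhibition: -100% = full effect of reference inhibitor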). A digest of the protocol: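 Human CYP1A2 (20nM) demethylated Luciferin-ME at its Km (100uM) in 100mM KPO4. After 10 min compound preincubation, NADPH regeneration ran the reaction 60 min at room temperature. Luciferin was read by luminescence, normalized to 57 uM furafylline.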
Assay [3] in a line: NFAT Signaling Pathway (AID 444).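 Also: carbachol stimulus at about its EC50 of 1 µM final; % is scaled to controls: 0 for no effect and ±100 for the full control effect.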 The note with it: Jurkat NFAT-bla M1, carbachol, beta-lactamase ratio, 5 h. Summed up:
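Jurkat cells carrying an NFAT-driven β-lactamase reporter and co-transfected muscarinic M1 receptor were treated with compound plus carbachol (1 uM final, an EC50 level) for 5 h at 37 °C. CCF4 loading followed for 1 h at RT; 460/530 nm ratio gave %activity.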

The target of assay [4] is Glucocorticoid receptor (Homo sapiens) (UniProt P04150). Briefly: GR-GFP Redistribution (AID 450;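 active = compounds whose dose series gives a full or clear partial fitted curve of increased nuclear translocation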; also: potency is read from the fitted curve at half-maximal effect). The note with it: U2OS GR-GFP nuclear translocation, laser cytometry, 2 h.
Assay [5] shares this target. Briefly: GR-EFC Redistribution (AID 451; calls by dose curve; also: potency is read from the fitted curve at half-maximal effect). The following applies: CHO-K1 GR-EFC translocation, beta-gal luminescence, 2 h. Summed up: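 CHO-K1 cells stably expressing nuclear-localized β-gal enzyme acceptor and GR fused C-terminally to the enzyme donor fragment; ligand-driven nuclear translocation restores β-gal by complementation. Compounds titrated up to 46 uM final, 2 h at 37 °C; luminescence read.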

The target in assay [6] is Mitogen-activated protein kinase 10 (Mus musculus) (UniProt Q61831). Briefly: JNK3 AlphaScreen Assay (AID 530).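 Also: kinase came from lysate of stimulated human HepG2 cells; signal reports phosphorylation of biotinylated GST-cJun 1-79 at Ser73 with 10 µM ATP; % is scaled to controls: 0 for no effect and ±100 for the full control effect.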 Summed up:
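JNK3 came from HepG2 lysates pre-activated with IL-1beta and TNF-alpha and phosphorylated biotinylated GST-cJun (1-79) at 10 uM ATP, pH 7.6, room temperature. Compounds were titrated. AlphaScreen signal used anti-phospho-cJun (Ser73) antibody.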
A general note: In Alpha technology, singlet oxygen from a donor bead excites a nearby acceptor bead.

Assay [7] in a line: Cell Viability - BJ (AID 421; calls by dose curve;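 also: potency is read from the fitted curve at half-maximal effect; cells exposed to compound for 40 hours at 37 °C before readout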). The note with it: BJ fibroblast viability, qHTS. A digest of the protocol:
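Quantitative HTS: ATP depletion in BJ cells after 40 hr compound exposure in complete culture medium, detected with CellTiter-Glo; AC50 from standard Hill fits.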
(qHTS replaces the single test concentration by a dilution series.)

Assay [8] is described as follows: Cell Viability - Jurkat (AID 426;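 active = dose-dependent loss of cell ATP signal giving a full or clear fitted curve, ranked by lower potency value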; also: potency is read from the fitted curve at half-maximal effect). The following applies: qHTS. Summed up:
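Jurkat (clone E6-1, human T-cell leukemia) cells, 5000/well in complete medium, were exposed to compound for 40 hr at 37 °C. Viability was read as intracellular ATP by CellTiter-Glo luminescence; AC50 came from Hill fits of concentration-response data.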

Assay [9] in a line: Cell Viability - Hek293 (AID 427;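 active = compounds whose dose-response curve shows a full or clear partial loss of cell viability, called from curve shape rather than a numeric limit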;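 also: potency is read from the fitted curve at half-maximal effect; cells exposed to compound for 40 hours at 37 °C before reading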). The following applies: qHTS. A digest of the protocol:
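AC50 values derive from Hill-modelled concentration-response of ATP-based luminescence, normalized between DMSO-only and 100 uM tamoxifen controls. Cells were exposed in complete culture medium for 40 hr at 37 °C before detection.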

Assay [10] can be described thus: Cell Viability - HepG2 (AID 433; calls by dose curve;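 also: potency is read from the fitted curve at half-maximal effect; potency for ATP loss meaning cytotoxicity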). The note with it: qHTS. Summed up: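 ATP luminescence (CellTiter-Glo) after 40 h compound exposure, 37 °C, HepG2, 1500 cells/well, complete medium. Normalized: DMSO = basal, 100 uM tamoxifen = 100% inhibition. AC50 via standard Hill equation.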
Assay [11] can be described thus: Cell Viability - MRC5 (AID 434; calls by dose curve;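 also: potency is read from the fitted curve at half-maximal effect; potency reflects cytotoxicity seen as loss of intracellular ATP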). The following applies: MRC5 lung fibroblast viability, qHTS. A digest of the protocol: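 MRC5 normal human lung fibroblasts (1500/well) were treated with compounds for 40 hr at 37 °C in complete medium, and viable cells were measured as intracellular ATP by CellTiter-Glo luminescence. AC50 came from Hill fits, normalized to DMSO and 100 uM tamoxifen.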

Assay [12] is described as follows: Cell Viability - SK-N-SH (AID 435; calls by dose curve; also: potency is read from the fitted curve at half-maximal effect). The following applies: SK-N-SH neuroblastoma cell viability qHTS. Summed up: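 CellTiter-Glo ATP luminescence, 20 min RT read; cells pre-plated 5 hr, compound 40 hr at 37 °C, 1500 cells/well, complete medium. Normalized DMSO = 0, 100 uM tamoxifen = 100% inhibition; Hill-fit AC50.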
A short description of assay [13]: Stat Signaling Pathway (AID 446).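 Also: ME-180 cervical cancer cells given 40 pM IL-6 alongside compound; SIE-controlled beta-lactamase reporter measured as 460/530 nm FRET emission ratio; % is scaled to controls: 0 for no effect and ±100 for the full control effect.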 A digest of the protocol: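 IL-6/STAT signaling read in ME-180 cells via an SIE beta-lactamase reporter. Stimulus was 40 pM IL-6 (its AC50) for 5 hrs, so both activation and inhibition register.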
Assay [14] in a line: Cell Viability - N2a (AID 540; active = well fitted curve in the direction sought with a large enough effect; an effect the other way counts as inactive or inconclusive;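 also: plate controls were DMSO alone for no effect and tamoxifen control for full effect; nearly all actives have a fitted effect of over 45% in size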). The note with it: N2a mouse neuroblastoma cell viability; activity change, negative = cytotoxicity: at 92.2 µM (top of the series). Summed up: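 Mouse neuroblastoma N2a cells (1500/well) were preincubated 5 hr at 37 °C, then exposed to compounds for 40 hr at 37 °C in complete medium. Viability was read as intracellular ATP by CellTiter-Glo luminescence; AC50 from Hill fits.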

Assay [15] is described as follows: Cell Viability - NIH 3T3 (AID 541; active = well fitted curve in the direction sought with a large enough effect; an effect the other way counts as inactive or inconclusive;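 also: plate controls were DMSO alone for no effect and tamoxifen positive control for full effect; nearly all actives have a fitted effect of over 25% in size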). The note with it: NIH 3T3 cell viability, qHTS; activity change, negative = cytotoxicity: at 92.2 µM (top of the series). Summed up:
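NIH 3T3 mouse embryo fibroblasts (1000 cells/well) were plated in complete medium and treated with compound for 40 hr at 37 °C. Viability was read as intracellular ATP by CellTiter-Glo luminescence; AC50 values came from Hill-equation fits of concentration-response data.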

Assay [16] is described as follows: Cell Viability - HUV-EC-C (AID 542; active = well fitted curve in the direction sought with a large enough effect; an effect the other way counts as inactive or inconclusive; also: % is scaled to controls: 0 for no effect and ±100 for the full control effect; nearly all actives have a fitted effect of over 35% in size). A digest of the protocol: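 HUV-EC-C normal human vascular endothelial cells, 1000 cells/well, pre-incubated 5 hr at 37 °C, then exposed to compounds for 40 hr at 37 °C in complete medium. Viability measured as intracellular ATP by CellTiter-Glo luminescence; AC50 from Hill fits.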
Assay [17] in a line: Cell Viability - SH-SY5Y (AID 544; active = well fitted curve in the direction sought with a large enough effect; an effect the other way counts as inactive or inconclusive;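 also: 0% = DMSO alone and -100% = 100 µM tamoxifen; nearly all actives have a fitted effect of over 55% in size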). The following applies: SH-SY5Y neuroblastoma cell viability; viability change, negative = cytotoxic: at 92.2 µM (top of the series). Summed up:
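Human neuroblastoma SH-SY5Y cells (1500/well) in complete medium were exposed to compounds for 40 hr at 37 °C; intracellular ATP was then quantified by CellTiter-Glo luminescence after 20 min at room temperature. AC50 came from Hill-equation concentration-response fits.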

A short description of assay [18]: Cell Viability - Renal Proximal Tubule (AID 545; active = well fitted curve in the direction sought with a large enough effect; an effect the other way counts as inactive or inconclusive;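 also: 0% = DMSO only and -100% = 100 µM tamoxifen; nearly all actives have a fitted effect of over 40% in size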). A digest of the protocol:
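Rat kidney proximal tubule cells, freshly isolated; 1000 cells/well, 5 hr settle, compound 40 hr 37 °C. CellTiter-Glo 20 min RT, luminescence read. AC50 by standard Hill fit.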

A short description of assay [19]: Cell Viability - Mesenchymal (AID 546; active = well fitted curve in the direction sought with a large enough effect; an effect the other way counts as inactive or inconclusive;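 also: cells exposed to compound for 40 hours before reading; 0% = DMSO only and -100% = 100 µM tamoxifen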). Summed up:
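Normal human renal glomerulus-derived kidney mesenchymal cells, 1000 per well in complete medium, were treated with compounds for 40 hr at 37 °C. Viability was read as intracellular ATP by CellTiter-Glo luminescence; AC50 values came from Hill-equation fits of qHTS concentration-response data.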

“And” between values parts separate entries of the source, which are not always exact repeats. Equal entries are not always repeated. Unmarked numbers belong to inactive results. Results filed as inconclusive are left out. The source made the active and inactive calls. Unless noted, calls follow the shape of the dose curve; as a rule, active = well fitted curve in either direction with a large enough effect (not every such curve was filed as active); inconclusive = small, poorly fitted or top-dose-only effect, or another doubt; inactive = flat fitted curve, though single readings scatter.

Sequence of Glucocorticoid receptor (Homo sapiens) (P04150 whole entry, looked up, the tested form may be a part): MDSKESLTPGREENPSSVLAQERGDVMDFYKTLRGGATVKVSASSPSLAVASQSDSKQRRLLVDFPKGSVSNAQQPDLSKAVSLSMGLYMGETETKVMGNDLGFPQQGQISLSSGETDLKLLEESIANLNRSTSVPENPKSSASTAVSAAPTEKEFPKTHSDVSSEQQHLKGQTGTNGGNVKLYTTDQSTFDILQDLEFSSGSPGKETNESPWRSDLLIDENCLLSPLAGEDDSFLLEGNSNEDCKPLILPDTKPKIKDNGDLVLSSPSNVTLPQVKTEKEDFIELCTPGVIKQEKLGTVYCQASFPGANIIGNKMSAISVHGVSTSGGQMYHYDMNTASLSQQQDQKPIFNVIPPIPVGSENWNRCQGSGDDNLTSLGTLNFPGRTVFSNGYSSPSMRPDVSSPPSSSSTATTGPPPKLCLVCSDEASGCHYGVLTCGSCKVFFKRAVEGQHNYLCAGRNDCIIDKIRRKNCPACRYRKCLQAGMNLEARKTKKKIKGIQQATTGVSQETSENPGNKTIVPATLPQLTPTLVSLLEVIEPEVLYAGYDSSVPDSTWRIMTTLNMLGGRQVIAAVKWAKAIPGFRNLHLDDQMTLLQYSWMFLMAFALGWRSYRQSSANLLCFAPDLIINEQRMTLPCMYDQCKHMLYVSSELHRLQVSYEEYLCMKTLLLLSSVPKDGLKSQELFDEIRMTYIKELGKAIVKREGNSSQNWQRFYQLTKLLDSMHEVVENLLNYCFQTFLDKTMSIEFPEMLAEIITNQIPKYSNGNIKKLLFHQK
Sequence of Cytochrome P450 1A2 (Homo sapiens) (P05177 whole entry, looked up): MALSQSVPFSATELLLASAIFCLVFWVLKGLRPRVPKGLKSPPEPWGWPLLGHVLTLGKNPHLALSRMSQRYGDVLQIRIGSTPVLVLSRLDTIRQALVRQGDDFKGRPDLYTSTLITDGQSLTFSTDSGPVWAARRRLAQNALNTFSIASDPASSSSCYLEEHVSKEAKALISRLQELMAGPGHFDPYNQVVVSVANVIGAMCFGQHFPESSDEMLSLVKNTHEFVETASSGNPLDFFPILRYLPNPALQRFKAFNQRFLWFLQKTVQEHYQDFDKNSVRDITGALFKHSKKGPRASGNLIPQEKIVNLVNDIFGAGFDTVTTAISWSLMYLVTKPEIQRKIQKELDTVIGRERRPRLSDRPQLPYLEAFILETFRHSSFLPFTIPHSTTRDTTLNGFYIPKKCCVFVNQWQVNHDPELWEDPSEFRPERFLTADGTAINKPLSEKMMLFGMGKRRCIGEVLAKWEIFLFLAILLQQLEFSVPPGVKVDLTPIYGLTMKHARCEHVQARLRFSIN

For the compound `O=C(Nc1ccc([N+](=O)[O-])cc1Cl)c1cc(Cl)ccc1O`, the outcome in assay [1] and in [6] was inactive. Further, the Potency was 3.98 µM (active) and 1.26 µM (active) in assay [2]; > 46 µM and > 20.6 µM in [4]; > 46 µM and > 20.6 µM in assay [5]. Besides, the activity change, negative = inhibition was -101% (active) in [3] (at 17.2 µM (top of the series)) and -89.8% (active) in assay [3] (at 38 µM (top of the series)).
For `Cc1cn([C@H]2C=C[C@@H](CO)O2)c(=O)[nH]c1=O`, the outcome in [1], in assay [13], in assay [6], in [16] and in [19] was inactive. The Potency in assay [7], in assay [8], in assay [9], in assay [10], in assay [11] and in assay [12] was more than 92 µM each time. The activity change, negative = inhibition in assay [3] (at 17.2 µM (top of the series)) is 6.73%. In assay [14], the activity change, negative = cytotoxicity is 11.8% and 9.96%. Moreover, the Potency entry in assay [15], in assay [17] and in assay [18] was “inactive” each time.
With `Cc1cc(C(C)(C)C)c(O)c(C)c1CC1=NCCN1`, the result in [1], in [13] and in [6] was inactive. For the same compound, the Potency result in assay [2] is “inactive”. Besides, the Potency in assay [4] was > 46 µM and > 20.6 µM; in [5] it was > 46 µM and > 20.6 µM.
`CN1CCN(CCCN2c3ccccc3Sc3ccc(Cl)cc32)CC1`: the compound was called inactive in assay [1], in [13] and in assay [6]. Also, the Potency in [2] is 1 µM (active) and 2.51 µM (active). Besides, in [3] (at 17.2 µM (top of the series)), the activity change, negative = inhibition is -28.9%.
As to `COc1ccc(CCN(C)CCCC(C#N)(c2ccc(OC)c(OC)c2)C(C)C)cc1OC` (configuration not stated), the result in assay [1], in assay [13], in assay [6], in [16] and in [19] was inactive. Also, the Potency in assay [7], in [9], in assay [11] and in [12] was more than 92 µM in each case. In addition, the activity change, negative = cytotoxicity in [14] is -16.5%. Also, the Potency result in [17] and in assay [18] was “inactive” in each case.
For the compound `CCOC(=O)c1ncn2c1CN(C)C(=O)c1cc(F)ccc1-2`, the outcome in assay [1] was inactive. Also, the Potency in assay [2] is 1.58 µM (active). The activity change, negative = inhibition in assay [3] (at 38 µM (top of the series)) is -1.55%.
For `Nc1c2c(nc3ccccc13)CCCC2`, the compound was classed as inactive in assay [1], in assay [13], in [6], in assay [16] and in [19]. For the same compound, the Potency in [2] was 3.16 µM (active) and 794 nM (active) and 501 nM (active); in [7], more than 92 µM; in assay [9], more than 92 µM; in assay [10] it was more than 92 µM; in assay [11], more than 92 µM; in assay [12], more than 92 µM. In [14], the activity change, negative = cytotoxicity is -21.2%. In addition, the Potency result in assay [15], in assay [17] and in assay [18] was “inactive” throughout.
As to `NC(=O)OCC(COC(N)=O)c1ccccc1`, the compound was classed as inactive in assay [1], in assay [13] and in [6]. For the same compound, the Potency result in assay [2] was “inactive”. The activity change, negative = inhibition in assay [3] (at 17.2 µM (top of the series)) is 3.58%; in assay [3] (at 38 µM (top of the series)), 8.56%. The Potency is > 46 µM and > 20.6 µM in assay [4]; more than 46 µM in assay [5].
